Source: PubChem BioAssay
Activity calls are given as the source filed them.

Key:
[1] = E. coli DRC41 culture turbidity changes, primary screen, E. coli filamentation inducer project, strain DRC41, OD650, 48 h (AID 1152);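 note: E. coli MC1000 strain DRC41 lacking acrAB efflux pump and sulA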; conditions: E. coli DRC41 (acrAB sulA), higher = more signal, called active from +8 up or from −8 down
[2] = small-molecule binders of probe aLefty1, primary screen, biochemical, small-molecule microarray, 635/667 nm fluorescence (AID 1153); conditions: higher = more signal;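 note: score merges spot fluorescence with signal-to-noise ratio from the scanned slide images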
[3] = PSAC antagonists in infected red cells, primary screen, cell-based, P. falciparum Indochina, OD700, 1 h (AID 1154); conditions: P. falciparum Indochina infected RBC osmotic lysis, higher = more signal, called active from +8 up or from −8 down
[4] = PSAC antagonists in infected red cells, primary screen, cell-based, P. falciparum Indochina, OD700, 2 h (AID 1155);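 note: lysis reports solute entry through the parasite surface anion channel PSAC; channel blockers reduce lysis of infected cells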; conditions: P. falciparum Indochina infected erythrocytes, osmotic lysis OD700; higher = more signal, called active from +8 up or from −8 down
[5] = osmotic lysis modulators in infected erythrocytes, primary screen, PSAC antagonist project, cell-based, P. falciparum Indochina, OD700, 3 h (AID 1156); conditions: higher = more signal, called active from +8 up or from −8 down
[6] = PSAC antagonists in infected red cells, primary screen, cell-based, P. falciparum Indochina, OD700, 18 h (AID 1157); conditions: P. falciparum Indochina infected erythrocytes, osmotic lysis OD700, 18 h; higher = more signal, called active from +8 up or from −8 down
[7] = modulators of S6 phosphorylation in cells, primary screen, cell-based, A549, cytoblot, luminescence, serum-stimulated (AID 1158); conditions: A549 phospho-S6 cytoblot, 5 h, higher = more signal;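 note: serum-stimulated A549 lung adenocarcinoma cells; signal is phosphorylated S6 detected by cytoblot immunostaining with HRP secondary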
[8] = target: NADPH oxidase 2 (Homo sapiens) (UniProt P04839); test: NOX2-dependent H2O2 signal modulators, primary screen, NOX inhibitor project, cell-based, HEK293-NOX2, PMA-stimulated, Amplex Red fluorescence (AID 1159); conditions: 45 min, higher = more signal, called active from +8 up or from −8 down; note: test concentration not given here
[9] = target: NADPH oxidase 4 (Homo sapiens) (UniProt Q9NPH5); test: NOX4-dependent H2O2 signal modulators, primary screen, NOX inhibitor project, cell-based, HEK293-NOX4, tetracycline-induced, Amplex Red fluorescence (AID 1160); conditions: 45 min, higher = more signal, called active from +8 up or from −8 down
[10] = target: NADPH oxidase 5 (Homo sapiens) (UniProt Q96PH1); test: NOX5-dependent H2O2 signal modulators, primary screen, NOX inhibitor project, cell-based, HEK293-NOX5, Amplex Red fluorescence (AID 1161); conditions: HEK293-NOX5, ionomycin, 45 min, higher = more signal
[11] = A549 cell viability effects, profiling panel, calcein-AM fluorescence, 48 h, basal (AID 1162); conditions: higher = more signal; note: test concentration not given here
[12] = adipocyte viability effects, profiling panel, cell-based, 3T3-L1 adipocytes, calcein-AM fluorescence, 48 h, basal (AID 1163); conditions: 3T3-L1 adipocytes viability, higher = more signal; note: test concentration not given here
[13] = HepG2 cell viability effects, profiling panel, calcein-AM fluorescence, 48 h, basal (AID 1164); conditions: higher = more signal; note: test concentration not given here
[14] = MM1S cell viability effects, profiling panel, calcein-AM fluorescence, 48 h, basal (AID 1165); conditions: higher = more signal;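 note: viability of MM1S multiple myeloma cells under basal unstimulated conditions; test concentration not given here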
[15] = basal RPMI8226 viability, no added stimulus, profiling panel, cell-based, calcein-AM fluorescence, 48 h, PK04 Diversity Set (AID 1166); conditions: RPMI8226 myeloma viability, higher = more signal;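 note: cells grown under basal conditions without added stimulus; test concentration not given here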
[16] = basal HepG2 mitochondrial membrane potential changes, profiling panel, cell-based, JC-1 fluorescence, 24 h, 100 nL compound (AID 1167); conditions: higher = more signal; note: test concentration not given here
[17] = basal 3T3-L1 adipocyte mitochondrial potential changes, profiling panel, cell-based, JC-1 fluorescence, 3T3-L1 adipocytes, 24 h, 100 nL compound (AID 1168); conditions: JC-1 mitochondrial fluorescence, higher = more signal, called active from +8 up or from −8 down; note: test concentration not given here
[18] = basal RPMI8226 mitochondrial membrane potential changes, profiling panel, cell-based, JC-1 fluorescence, 24 h, 100 nL compound (AID 1169); conditions: RPMI8226 myeloma, JC-1 mitochondrial potential fluorescence, higher = more signal; note: test concentration not given here
[19] = basal MM1S mitochondrial membrane potential changes, profiling panel, cell-based, JC-1 fluorescence, 24 h, 100 nL compound (AID 1170); conditions: higher = more signal; note: test concentration not given here
[20] = A549 lung cancer cell viability effects, profiling panel, resazurin fluorescence, 24 h, PK04 Diversity Set (AID 1171); conditions: higher = more signal, called active from +8 up or from −8 down; note: test concentration not given here

Chain of NADPH oxidase 2 (Homo sapiens) (P04839 whole entry, looked up): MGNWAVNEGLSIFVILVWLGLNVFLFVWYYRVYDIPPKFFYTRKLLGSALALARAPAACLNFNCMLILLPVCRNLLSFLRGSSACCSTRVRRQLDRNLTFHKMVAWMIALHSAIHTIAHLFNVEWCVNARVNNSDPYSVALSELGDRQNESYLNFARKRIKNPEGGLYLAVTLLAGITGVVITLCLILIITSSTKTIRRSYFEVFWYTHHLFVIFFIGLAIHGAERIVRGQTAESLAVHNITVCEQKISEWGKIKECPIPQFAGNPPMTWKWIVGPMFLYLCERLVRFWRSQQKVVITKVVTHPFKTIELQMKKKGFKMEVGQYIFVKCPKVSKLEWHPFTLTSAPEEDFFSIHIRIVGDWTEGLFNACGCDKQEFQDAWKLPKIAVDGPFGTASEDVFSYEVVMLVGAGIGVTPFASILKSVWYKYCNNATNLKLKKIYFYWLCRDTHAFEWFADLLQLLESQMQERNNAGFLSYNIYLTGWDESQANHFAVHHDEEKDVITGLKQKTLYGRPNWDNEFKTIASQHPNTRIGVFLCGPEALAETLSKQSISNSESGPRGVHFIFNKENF
Chain of NADPH oxidase 5 (Homo sapiens) (Q96PH1 whole entry, looked up): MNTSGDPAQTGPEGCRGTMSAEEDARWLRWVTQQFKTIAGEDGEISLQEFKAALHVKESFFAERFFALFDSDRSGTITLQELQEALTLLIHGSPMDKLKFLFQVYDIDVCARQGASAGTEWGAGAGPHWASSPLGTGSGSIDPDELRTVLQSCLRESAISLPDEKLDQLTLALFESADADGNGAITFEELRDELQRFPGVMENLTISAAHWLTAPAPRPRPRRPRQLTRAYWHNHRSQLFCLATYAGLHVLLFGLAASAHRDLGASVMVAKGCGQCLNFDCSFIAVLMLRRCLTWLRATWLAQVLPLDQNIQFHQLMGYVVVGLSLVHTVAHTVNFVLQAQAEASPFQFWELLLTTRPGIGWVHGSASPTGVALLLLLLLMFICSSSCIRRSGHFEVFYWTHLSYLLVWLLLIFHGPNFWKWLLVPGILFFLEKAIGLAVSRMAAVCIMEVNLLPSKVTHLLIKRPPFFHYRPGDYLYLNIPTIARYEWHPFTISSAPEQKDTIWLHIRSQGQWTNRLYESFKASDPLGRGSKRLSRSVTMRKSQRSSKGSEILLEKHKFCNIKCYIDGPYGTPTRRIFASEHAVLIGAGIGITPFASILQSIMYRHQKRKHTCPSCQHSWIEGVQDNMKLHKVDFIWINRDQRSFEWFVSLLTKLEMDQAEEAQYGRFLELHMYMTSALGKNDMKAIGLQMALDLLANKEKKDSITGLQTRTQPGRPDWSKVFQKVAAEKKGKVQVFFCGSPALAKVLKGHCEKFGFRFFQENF
Chain of NADPH oxidase 4 (Homo sapiens) (Q9NPH5 whole entry, looked up): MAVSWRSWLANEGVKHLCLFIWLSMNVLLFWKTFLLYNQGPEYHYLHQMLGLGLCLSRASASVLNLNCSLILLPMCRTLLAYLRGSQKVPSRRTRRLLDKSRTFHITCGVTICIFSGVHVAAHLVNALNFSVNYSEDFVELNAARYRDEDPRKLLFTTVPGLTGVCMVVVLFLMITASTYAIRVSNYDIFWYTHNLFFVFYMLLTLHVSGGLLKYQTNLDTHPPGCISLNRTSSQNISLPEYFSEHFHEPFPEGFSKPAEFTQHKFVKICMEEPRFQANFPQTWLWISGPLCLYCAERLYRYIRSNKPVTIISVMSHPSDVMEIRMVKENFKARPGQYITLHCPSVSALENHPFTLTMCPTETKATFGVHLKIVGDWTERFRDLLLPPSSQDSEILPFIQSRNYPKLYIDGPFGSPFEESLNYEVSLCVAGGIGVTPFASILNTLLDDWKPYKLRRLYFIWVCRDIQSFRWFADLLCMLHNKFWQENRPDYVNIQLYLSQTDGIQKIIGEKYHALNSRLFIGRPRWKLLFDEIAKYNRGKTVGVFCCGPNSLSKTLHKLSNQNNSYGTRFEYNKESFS

| SMILES | z-score [1] | composite z-score [2] | z-score [3] | z-score [4] | z-score [5] | z-score [6] | z-score [7] | z-score [8] | z-score [9] | z-score [10] | z-score [11] | z-score [12] | z-score [13] | z-score [14] | z-score [15] | z-score [16] | z-score [17] | z-score [18] | z-score [19] | z-score [20] |
| --- | --- | --- | --- | --- | --- | --- | --- | --- | --- | --- | --- | --- | --- | --- | --- | --- | --- | --- | --- | --- |
| COC(=O)[C@H](Cc1ccccc1)N[C@H](/C=C/C1CC1)[C@@H](O)Cc1ccccc1 | 1.85 (inactive) | -0.235 | 0.786 (inactive) | -0.96 (inactive) | -0.868 (inactive) | -1.83 (inactive) | 2.14 | 0.455 (inactive) | 0.0154 (inactive) | -2.49 | -0.531 | -0.451 | 0.021 | 0.18 | 0.732 | 1.46 | 0.792 (inactive) | -0.52 | -1.88 | 1.2 (inactive) |
| CCOC(=O)C1=C[C@@H](C(C)C)N(S(=O)(=O)c2ccc(C)cc2)[C@H]1c1ccccc1F | -1.02 (inactive) | 0.389 | 0.21 (inactive) | 0.668 (inactive) | -0.422 (inactive) | 0.587 (inactive) | -0.851 | 0.173 (inactive) | -0.957 (inactive) | 1.06 | -1.2 | 0.0139 | -0.972 | -0.463 | -1.08 | 0.175 | 0.227 (inactive) | -0.128 | -0.581 | 1.76 (inactive) |
| COc1cc2c(cc1O)C(c1cccs1)N(Cc1ccc([N+](=O)[O-])o1)CC2 (stereo not given) | 1.9 (inactive) | 0.0161 | 25.1 (active) | 7.24 (inactive) | -0.39 (inactive) | -0.628 (inactive) | 1.23 | -4.4 (inactive) | -2.58 (inactive) | -2.92 | 0.383 | 0.0975 | 0.859 | 0.647 | 0.174 | -0.771 | 0.627 (inactive) | -0.185 | 1.09 | -1.63 (inactive) |
| [N-]=[N+]=Nc1ccccc1[C@H]1OC(c2ccc(OCCCO)cc2)=N[C@@]1(CCS(=O)(=O)c1ccccc1)C(=O)NCc1ccccc1 | -0.795 (inactive) | 0.373 | 28.1 (active) | 27.8 (active) | 1.64 (inactive) | 1.92 (inactive) | -0.234 | 0.443 (inactive) | 0.184 (inactive) | -0.852 | -0.0804 | -0.337 | -0.777 | -0.99 | -0.816 | -0.337 | -0.327 (inactive) | -0.929 | -0.673 | 1.09 (inactive) |
| CC(=O)NCCCC[C@@H]1NC(=O)[C@H]2C[C@@H](C(=O)O)[C@@H](c3ccc(O)cc3)N2C1=O | -0.73 (inactive) | 0.249 | 2.25 (inactive) | 2.24 (inactive) | -0.368 (inactive) | 0.912 (inactive) | -1.14 | 1.61 (inactive) | 0.625 (inactive) | 1.64 | -0.199 | 0.766 | -0.14 | -2.18 | -1.3 | 0.237 | 0.328 (inactive) | -0.621 | -1.55 | 0.273 (inactive) |
| O=C(NC1CC1)[C@@H]1c2ccccc2C(=O)N(C2Cc3ccccc3C2)[C@H]1c1ccc(CO)cc1 | 0.412 (inactive) | -0.0377 | 2.06 (inactive) | 0.208 (inactive) | 0.531 (inactive) | -0.112 (inactive) | -0.153 | 0.0375 (inactive) | 0.108 (inactive) | -0.717 | 0.201 | 0.526 | 0.116 | 0.62 | -0.987 | 2.96 | 0.832 (inactive) | 0.0519 | 0.339 | 0.888 (inactive) |
| N#Cc1ccc(C(O)C2C=CC3C(=O)N(c4ccccc4)C(=O)C3N2Nc2ccccc2F)cc1 (stereo not given) | 0.55 (inactive) | 0.149 | 3.98 (inactive) | -0.245 (inactive) | -0.246 (inactive) | -0.616 (inactive) | 0.179 | -1.82 (inactive) | -3.54 (inactive) | -2.02 | 0.545 | -1.05 | -0.245 | 0.755 | -0.406 | -0.776 | -0.872 (inactive) | 0.585 | -0.0841 | 0.0801 (inactive) |
| COc1ccc([C@H]2C[C@H]3C(I)=C[C@@H]2C(=O)[C@]32CO2)cc1 | 0.794 (inactive) | -0.28 | 0.524 (inactive) | 0.0528 (inactive) | 0.255 (inactive) | -0.0393 (inactive) | 0.759 | -0.546 (inactive) | -0.298 (inactive) | -0.974 | -0.87 | 0.698 | -0.856 | -3.23 | -2.81 | -0.22 | 0.315 (inactive) | -0.474 | -0.967 | 0.46 (inactive) |
| O=C1[C@@]23C=C(Br)[C@H](C[C@@H]2COC3)[C@]12CO2 | -0.508 (inactive) | 0.151 | 0.483 (inactive) | -0.0352 (inactive) | -0.103 (inactive) | -0.334 (inactive) | 0.424 | 0.447 (inactive) | -1.92 (inactive) | -4.05 | -0.186 | -0.959 | -1.1 | -3.17 | -2.02 | -2.21 | -1.42 (inactive) | -1.3 | -2.19 | -0.453 (inactive) |
